# Compounds with a hit are over-represented: about 3.8% of the library has one in this group of screens.
# NTR1 agonist: agonists of human neurotensin receptor NTR1 | AID 493036 | 330,000 compounds, 0.17% hits | activation, % at 20 µM | P30989 | NTR1-U2OS beta-arrestin-GFP spot imaging, agonist mode;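 active = activation at or above 40% of the spot to cytoplasm intensity ratio, with at least 20 cells analyzed; inconclusive = wells under 20 cells, flagged as cytotoxic or low count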;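 note: 0% = DMSO without peptide and 100% = 100 nM NTR1 peptide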
# Mdm2 MdmX PPI: human Mdm2/MdmX binding inhibition. O15151+Q00987. SaOS-2 split-luciferase Mdm2/MdmX complementation, luminescence. inhibition, % at 8 µM. 330,000 compounds, 3% hits;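 active = inhibition of at least 50% at 8 µM in the primary screen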
# Bfl-1 A1 inh: inhibitors of the anti-apoptotic protein A1, read as caspase activation. MEF A1-2A-BIM cells, Caspase-Glo 3/7 luminescence, 3 h; percent of clofoctol response, vehicle zero. caspase activation, % (concentration not given with the values). 330,000 compounds, 0.066% hits. AID 2462;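 active = over half of replicate activation scores above 10%, or exactly half above 10 with the replicate mean above 10; inconclusive = replicate mean below 10 yet half the replicates above 10; inactive = over half of replicates below 10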
# Jurkat NFkB inh: lowers PMA/ionomycin-induced NF-kB signal in Jurkat cells; PMA/ionomycin-induced NF-kB luciferase reporter, luminescence; inhibition, % at 4 µM; 330,000 compounds, 0.53% hits; AID 435003; in the data active = inhibition above about 50%
# 697 NFkB inh: inhibitors of the PMA/ionomycin-induced NF-kB reporter in 697 B cells. 697 B-cell NF-kB luciferase reporter, 16 h. inhibition, % at 4 µM. 330,000 compounds, 0.33% hits. AID 435022; in the data active = inhibition above about 35%
# Beta cell apopt: beta cell apoptosis inhibition | INS-1E cytokine-induced death, ATP luminescence, 48 h; percent of positive-control rescue, neutral wells zero | protection from apoptosis, % (test concentration not listed) | 300,000 compounds, 0.8% hits | AID 435005;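 active = Every replicate reaches about 75%, or at least half do and their mean reaches it too, limit read from the data; inconclusive = At least half of replicates reach the limit but their mean does not; inactive = Under half of replicates reach the limit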;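 note: 0% = cytokine-treated negative control wells and 100% = positive control rescue; higher means more ATP so stronger rescue from cytokine killing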
# Mdm2-MdmX conf: human Mdm2/MdmX binding inhibition, confirmed; 10,000 compounds, 55% hits; luminescent assay; AID 489028; inhibition, % at 8 µM; shares compounds with Mdm2 MdmX PPI; in the data active = inhibition above about 40%
# FLuc counter: counter-screen for Mdm2/MdmX inhibitors: full-length luciferase | shares compounds with Mdm2 MdmX PPI | SaOS-2 full-length luciferase counterscreen, luminescence | inhibition, % at 8 µM | 6,200 compounds, 77% hits;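 active = mean inhibition at 8 µM reaching about 37%, which flags the compound as non-specific, limit read from the data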;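 note: p53-null SaOS-2 cells with luciferase driven by a doxycycline-inducible promoter; compound on cells about two nights before reading with doxycycline added after day one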
# * marks the source's active call; other numbers are inactive results; ? = inconclusive; . = no result given.
SMILES,NTR1 agonist,Mdm2 MdmX PPI,Bfl-1 A1 inh,Jurkat NFkB inh,697 NFkB inh,Beta cell apopt,Mdm2-MdmX conf,FLuc counter
Cc1ccc2c(C)c(C(=O)N3CCCC(C(N)=O)C3)oc2c1C (centres undefined),1,-26,.,-31,-46,.,.,.
Cc1ccc2occ(C(c3nnnn3C3CCCC3)N3CCN(C(=O)c4ccco4)CC3)c(=O)c2c1 (centres undefined),2,16,-1,4,11,6,.,.
CC(=O)Nc1nc(C)c(-c2csc(Nc3cccc(C(C)=O)c3)n2)s1,16,82*,0,8,12,0,46*,41*
Cc1ccc(NC(=O)C2CCN(S(=O)(=O)c3ccc4c(c3)NC(=O)C(C)S4)CC2)cc1Cl (centres undefined),8,61*,0,21,-8,107*,9,.
CC(C)N1C/C(=C/c2ccsc2)C(=O)/C(=C/c2ccsc2)C1,10,92*,0,2,-2,-1,7,.
CC(=O)Nc1ccc(NC(=O)c2ccc(NC(=O)c3ccccc3)cc2)cc1,1,62*,0,-2,20,-1,17,.
CCN1CCN(c2ncnc3scc(-c4ccc(OC)cc4)c23)CC1,1,-8,2,0,-16,1,.,.
COc1ccc(CCNC(=O)c2cc3c(=O)n4ccccc4nc3n(C3CCCCC3)c2=N)cc1OC,9,58*,0,-11,-45,1,26,.
CN(c1ncnc(N)c1[N+](=O)[O-])C1CCS(=O)(=O)C1 (centres undefined),0,51*,1,8,6,-8,44*,40*
CN(c1ccc(OCC(=O)Nc2nc3ccccc3s2)cc1)S(=O)(=O)c1ccccc1,-1,31,0,-1,-5,3,.,.
COc1ccc(C(=O)N2CCN(c3cccc(Cl)c3)CC2)c(OC)c1,1,43,0,32,3,0,.,.
Cc1cc(C2(c3ccc(O)c(C)c3)C(=O)Nc3ccccc32)ccc1O,31,57*,0,-15,-3,5,39,.
COc1ccc(-c2cn3c(C)c(C(=O)Nc4ccncc4)sc3n2)cc1,5,25,0,-4,-44,16,.,.
CCC(C)NC(=S)Nc1ccc2nc(N3CCN(CC)CC3)cc(C)c2c1 (centres undefined),0,52*,1,19,-32,-1,36,61*
Cc1nc(-c2cc(-c3ccc(Cl)cc3)no2)cs1,-2,-55,-6,-103,-155,5,.,.
Cc1ccc(CNC(=O)COC(=O)c2cccc(S(=O)(=O)N3CCCCC3)c2)cc1,-2,-8,-1,7,3,0,.,.
O=C(c1nc[nH]c1C(=O)N1CCN(c2ccccc2)CC1)N1CCN(c2ccccc2)CC1,1,15,0,-6,4,-2,.,.
N#Cc1ccc(C2=CC(=O)C[C@H](c3ccc(F)cc3)C2)cc1,4,-7,0,-1,-4,-1,.,.
O=C(NCCc1ccccc1)C1CCC(Cn2c(=O)c3ccccc3n(Cc3cccc(Cl)c3)c2=O)CC1 (centres undefined),4,54*,1,13,11,14,0,.
Fc1ccc(-n2cc(-c3ccccc3)c3c(N4CCOCC4)ncnc32)cc1,20,63*,0,34,-34,-6,59*,67*
CCN1CCN(Cc2ccc(NC(=O)c3cc(NC(=O)c4cc(C)on4)cc(OC)c3)cc2C(F)(F)F)CC1,6,91*,1,25,8,2,40,46*
O=C(CNc1cccc2ccccc12)N/N=C/c1ccc([N+](=O)[O-])o1,3,51*,0,24,3,118*,20,.
CCOC(=O)c1ccc(-c2ccc3oc(-c4ccsc4)cc(=O)c3c2)cc1F,-1,16,0,-5,1,-6,.,.
Cc1cccc(C)c1NC(=O)Cn1nnc(-c2ccc(N3CCOCC3)cc2)n1,2,70*,1,-14,-11,2,20,.
CCOC(=O)c1c(NC(=O)CN2C(=O)NC(C)(c3ccccc3)C2=O)sc(C)c1C (centres undefined),8,71*,0,3,18,2,58*,45*
CCN1CCN(c2ccc(S(=O)(=O)N3CCCCC3)cc2NC(=O)/C=C/c2ccc(OC(F)F)cc2)CC1,7,82*,0,7,-15,.,52*,69*
NC(N)=NN=C1c2ccccc2-c2ccccc21,-1,-8,0,-13,1,10,.,.

# Bioassay records from PubChem.
